The list is not random: actives were taken first. Their share in the collection is about 10%.
HPGD inh: inhibitors of human 15-hydroxyprostaglandin dehydrogenase (HPGD); P15428; purified HPGD, NADH fluorescence kinetic, PGE2 substrate; Potency, µM, actives largely listed as inhibitors; hit rate 4.3% among 150,000
Target sequence (P15428 whole entry, looked up): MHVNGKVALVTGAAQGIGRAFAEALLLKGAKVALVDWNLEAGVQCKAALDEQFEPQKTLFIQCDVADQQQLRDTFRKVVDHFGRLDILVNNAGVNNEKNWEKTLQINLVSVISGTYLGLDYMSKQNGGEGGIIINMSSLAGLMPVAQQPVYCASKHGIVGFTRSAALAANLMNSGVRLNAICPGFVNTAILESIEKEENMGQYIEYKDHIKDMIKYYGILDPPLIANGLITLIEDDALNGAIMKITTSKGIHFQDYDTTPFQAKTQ
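NADH formation kinetics: reaction with 30 uM PGE2 and 1 mM NAD+ (final), 20 nM enzyme, Tris-HCl pH 8 with Tween 20, after 15 min compound preincubation at room temperature. Fluorescence change, last versus first of five reads.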
12-hLO inh: 12-hLO (ALOX12) enzyme inhibition; AID 1452; hit rate 0.12% among 150,000; purified 12-hLO, xylenol orange hydroperoxide absorbance; Potency, µM (series often up to 57.1 µM), hits mostly inhibitors; active = well fitted inhibition curve with a large enough effect; inconclusive = small, poorly fitted or top-dose-only effect; also: nearly all actives have a fitted effect of over 55% in size
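Hydroperoxide formation by human 12-lipoxygenase from 40 uM arachidonic acid was followed colorimetrically via ferric-xylenol orange complex, using the 573/405 nm absorbance ratio. Enzyme concentration was 150 nM, with 30 min reaction at room temperature.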
ALDH1A1 block: inhibitors of human aldehyde dehydrogenase 1A1 | hit rate 7.3% among 220,000 | Purified ALDH1A1, NADH fluorescence, propionaldehyde substrate | P00352 | Potency, µM (series often up to 75.3 µM), actives largely listed as inhibitors
PNC inhibitor: blocks assembly of the perinucleolar compartment; activity change (PNC), negative = inhibition, % at 10 µM; hit rate 3.1% among 140,000; PC3M PTB-GFP, PNC prevalence imaging, 16 h; stronger effect = lower value;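 active = readout at or below -70, meaning at least 70% loss of cells showing the perinucleolar compartment, a nuclear body marking cancer cells; inconclusive = readout between -30 and a set limit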
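Compounds are pinned in duplicate onto adhered PC3M cells stably expressing GFP-tagged PTB and incubated 16 h at 37 C. Cells are then fixed, nuclei stained with Hoechst, and PNC-positive cells counted.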
LMNA splice mod: changes lamin A minigene splicing in HeLa cells | HeLa LMNA splicing GFP/RFP minigene ratio, 48 h | Potency, µM (titrated, usually from 46.1 µM), actives largely listed as inhibitors | hit rate 0.01% among 200,000; active = well fitted inhibition curve with a large enough effect in the signal ratio, with a control signal flat, not every such curve was filed as active; inconclusive = small, poorly fitted or top-dose-only effect, or effect the other way, or a change in a side signal; the % refers to the signal ratio
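Read-out is the ratio of GFP to DsRed2 object intensity, acquired by 488 nm laser-scanning cytometry on HeLa lamin A-EGFP minigene reporter cells. Compound incubation 48 hrs at 37 °C in Opti-MEM with 2% FBS; DMSO 0.5% final.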
Numbers stand for hits; n = inactive; u = inconclusive; x = no result shown; [ ] = remark or other dose. Unless noted, calls follow the shape of the dose curve; as a rule, active = well fitted inhibition curve with a large enough effect (not every such curve was filed as active); inconclusive = small, poorly fitted or top-dose-only effect, or another doubt; inactive = no such curve, though single readings can be large or run the other way.

SMILES	HPGD inh	12-hLO inh	ALDH1A1 block	PNC inhibitor	LMNA splice mod
CCn1c(SCC(=O)C(C)(C)C)nnc1-c1cnccn1	u	n	u	-100.0	n
CCc1ccc(N(C(=O)c2csnn2)C(C(=O)NC(C)(C)C)c2cccnc2)cc1 (stereo unspecified)	x	x	12.6µM	x	x
CCC(C)(C)n1nnnc1CN1CCN(C(c2ccccc2)c2ccccc2)CC1	n	n	25µM	n	u
CN(C)S(=O)(=O)c1ccc(NC(=O)CN2CCC(Cc3ccccc3)CC2)cc1	x	x	n	x	u
Cc1ccc(Cn2c(SCC(=O)N3CC(=O)Nc4ccccc43)nc3ccccc3c2=O)cc1	x	n	u	n	n
CCOc1cccc(N2C(=O)CC(N3CCN(c4nc5ccccc5s4)CC3)C2=O)c1 (stereo unspecified)	n	n	n	u	n
CC(C)CN1CCC2(CC1)CCN(C(=O)c1cc(C(F)(F)F)cc(C(F)(F)F)c1)CC2	n	n	n	x	x
CC(c1nnnn1C1CCCCC1)N(Cc1ccccc1)Cc1cccnc1 (stereo unspecified)	n	n	n	-100	n
CCC(=O)O[C@@]1(C(=O)SCF)[C@@H](C)C[C@H]2[C@@H]3C[C@@H](F)C4=CC(=O)C=C[C@@]4(C)[C@]3(F)[C@@H](O)C[C@]21C	n	n	n	x	u
CC1(C)C(C=C(Cl)Cl)C1C(=O)N1CCN(Cc2ccccc2)CC1 (stereo unspecified)	x	x	n	x	u
c1ccc(-n2nnc3cnccc32)cc1	n	n	1.3µM	u	n
Cc1cccc2sc(NC(=O)C3CCCO3)nc12 (stereo unspecified)	n	n	n	-100	n
COc1ccc(CC(=O)Nc2cc(=O)n(C)c(=O)n2C)cc1OC	x	x	n	x	x
COc1ccc(S(=O)(=O)n2nc(C)c(S(=O)(=O)N3CCC(C)CC3)c2C)cc1OC	x	x	x	x	n
COc1ccc(C(=O)N/N=C2/SCC(=O)N2Cc2ccc3c(c2)OCO3)cc1OC	n	n	20µM	n	n
CCC(OC(=O)CN1C(=O)C(=O)c2ccccc21)C(=O)Nc1ccc(S(N)(=O)=O)cc1 (stereo unspecified)	x	x	0.089µM	x	x
CCOC(=O)c1c(N)ssc1=S	25µM	n	3.2µM	u	n
O=C1NC(c2ccccc2)Nc2c1sc(=S)n2-c1ccccc1 (stereo unspecified)	x	x	32µM	x	x
COC(=O)CCC(=O)OC1(C)C(=O)C=C2C=C(C3CC3)N(c3ccc(OC)cc3)C=C2C1=O (stereo unspecified)	n	n[11.4 µM]	n[13.5 µM]	x	n[9.22 µM]
CC(C)(C)c1ccc(C(=O)NCC(=O)OCc2cc(=O)n3nc(C4CC4)sc3n2)cc1	x	x	x	x	n
CCC(C)c1ccc(OCCN2CCCC2)cc1 (stereo unspecified)	n	n	u	n	n
COc1ccc(Cc2nnc3c4cnn(C)c4ncn23)cc1	n	n	n	-86	n
O=C1CC(N2CCC(O)(c3ccc(Br)cc3)CC2)C(=O)N1c1ccc(Cl)cc1 (stereo unspecified)	n	n	n	n	n
Clc1ccc(N2COC3c4cccc5cccc(c45)C32)cc1 (stereo unspecified)	n	n	n	-100.0	u
CCOC(=O)c1c(NC(=S)Nc2ccc(OCC)cc2)sc2c1CCN(C)C2	x	x	24µM	x	x
SMILES	HPGD inh	12-hLO inh	ALDH1A1 block	PNC inhibitor	LMNA splice mod
CCC(=O)O[C@H](CC(=O)O)C[N+](C)(C)C	n	n	n	x	x
C=C(C(C)=O)C(O)c1cccc(OC)c1 (stereo unspecified)	n	x	n	x	x
CC(=O)Nc1ccc(S(=O)(=O)Nc2nnc(CC(C)(C)C)s2)cc1	x	x	n	x	n
Cn1c(N)c(C(=O)COC(=O)CNS(=O)(=O)c2ccc(Cl)c(Cl)c2)c(=O)n(C)c1=O	n	n	n	n	n
Cc1cccc(NC(=O)CSc2nc3nc4c(cc3c(=O)n2-c2ccccc2)CCCC4)c1	n	n	u	n	n
CCCCCCOC(=O)Nc1ccc(S(=O)(=O)Nc2cccc([N+](=O)[O-])c2)cc1	n	n	n	n	u
COc1ccccc1/C=C/C(=O)OCCN1CCOCC1	u	n	u	-87	n
O=C(Nc1ccccc1)C1=C[C@H](c2ccc3c(c2)OCO3)C[C@H](OCc2ccc(CO)cc2)O1	x	x	28µM	x	x
Cn1cccc1/C=N/n1c(-c2ccc(Cl)cc2)n[nH]c1=S	4µM	n	n	n	n
C/C(Cn1nc([N+](=O)[O-])cc1C)=N\NC(=O)COc1ccccc1[N+](=O)[O-]	n	n	14µM	u	n
Cc1onc(-c2ccccc2Cl)c1C(=O)N[C@H]1C(=O)N2[C@H]1SC(C)(C)[C@H]2C(=O)O	n	n	n	x	u
C/C=C/c1ccc(OCCOc2cc(C=O)ccc2OC)c(OC)c1	n	n	n	-113.4	u
CCOCCCNS(=O)(=O)c1ccc2c(c1)CCN2C(=O)CC	n	n	n	-110	n
CCCSc1nnc2c(n1)OC(c1ccc(OCC(=O)O)cc1)Nc1ccccc1-2 (stereo unspecified)	x	x	x	x	n
Cc1sc(NC(=O)C2CCCCC2C(=O)O)c(C(N)=O)c1-c1ccccc1 (stereo unspecified)	n	n	n	n	n
S=C(NCc1ccncc1)Nc1cccc(Cl)c1	n	n	n	u	n
CC(=O)OC1CC[C@]2(C)C(CC(OC(C)=O)[C@]3(C)C2CC[C@@]2(C)C(c4ccoc4)OC(=O)C4O[C@]432)C1(C)C (stereo partly specified)	n	n	n	x	x
Cc1cc(NC(=O)c2cc(-c3ccco3)on2)n(-c2ccccc2)n1	n	n	u	n	n
Cc1ccc(-n2c(C)cc(C(=O)COc3cccnc3[N+](=O)[O-])c2C)cc1	n	n	u	n	u
Cc1cc(NC(=O)CN2CC3CC(C2)c2cccc(=O)n2C3)nc2c1c(=O)oc1ccccc12 (stereo unspecified)	n	n	28.2µM	u	n
COc1ccc(-c2cc(-c3ccc(OC)cc3)c(C#N)c(SC)n2)cc1	u	n	u	-100	n
CCN(CC)c1cccc(OC2=NS(=O)(=O)c3ccccc32)c1	x	n	22µM	n	n
CC(C)=CCC/C(C)=C/C=O	n	n	u	x	x
CC(=O)Nc1nonc1-c1nc2ccccc2n1CC1CC1	n	n	u	-94	n
CC(N)(COP(=O)(O)O)C(=O)O (stereo unspecified)	x	x	n	x	x
SMILES	HPGD inh	12-hLO inh	ALDH1A1 block	PNC inhibitor	LMNA splice mod
O=C(NC(=S)Nc1ccc2c(c1)OCCO2)c1ccc(F)cc1Cl	n	n	u	n	u
CN(C)Cc1ccccc1-c1nc(NC2CC2)c2ccccc2n1	x	x	n	x	n
CCOC(=O)c1c(NC(=O)CS(=O)(=O)c2ccc(C)cc2)sc2c1CCCCC2	x	x	x	x	n
COc1cc(O)oc1C=Nc1ccccc1	n	n	20µM	n	n
O=C(/C=C/c1ccc2c(c1)OCO2)Nc1c(C(=O)O)[nH]c2ccccc12	16µM	n	u	n	n
O=C(O)c1cnc2ccccc2n1	u	n	25µM	n	n
Cc1ccc(C)n1-c1sc2c(c1C#N)CCCC2	n	n	n	-100	n
O=C(NN1C(=O)C2C3C=CC(C3)[C@H]2C1=O)c1cccnc1 (stereo partly specified)	n	n	n	-98	n
CCOc1cccc(C2C(C(=O)c3ccc(C)o3)=C(O)C(=O)N2c2nccs2)c1 (stereo unspecified)	x	u	n	n	n
COc1ccc(CN2CCNC(=O)C2CC(=O)N(C)Cc2ccon2)c(OC)c1 (stereo unspecified)	x	x	n	x	n

From PubChem
